The values below come from the supplement of paper PMC13380429.

SMILES strings stand for the structures. Values without a mark were called inactive.

The test concerns Vero E6 infected with SARS-CoV-2. Description: inhibition of SARS-CoV-2 cytopathic effect; higher = more antiviral protection, active = above 15. To be noted: 48 h. (Cytopathic effects are the visible damage that an infection or toxin causes in cultured cells.)

As to `CC(=O)Nc1c(I)cc(I)c(C(=O)O)c1I` [acetriazoic-acid], the “inhibition of SARS-CoV-2 cytopathic effect” value (from here on “inhibition”) is -0.01% (1 nM); 0.54% (8.33 nM); -0.88% (100 nM); 0.14% (833.33 nM); -0.46% (10000 nM).

As for `CCCCCCCC/C=C\CCCCCCCC(=O)NCc1ccc(O)c(OC)c1` [olvanil], the “inhibition” value is 1.88% (1 nM); -0.08% (8.33 nM); 4.43% (100 nM); 1.07% (833.33 nM); 2.19% (10000 nM).

As for `CC(=C(CCOC(=O)C(C)C)SSC(CCOC(=O)C(C)C)=C(C)N(C=O)Cc1cnc(C)nc1N)N(C=O)Cc1cnc(C)nc1N` (stereo in doubt) [sulbutiamine], the “inhibition” value (1 nM) is 2%; the “inhibition” value (8.33 nM) was 2.05%; the “inhibition” value (100 nM) is 3.99%; the “inhibition” value (833.33 nM) is -4.07%; the “inhibition” value (10000 nM) was -4.54%.

Consider `C[C@H]1CCC/C=C/[C@@H]2C[C@H](O)C[C@H]2[C@H](O)/C=C/C(=O)O1` [brefeldin-A], for which the “inhibition” value (1 nM) is 0.16%; the “inhibition” value (8.33 nM) is 2.51%; the “inhibition” value (100 nM) is 47.2% (active); the “inhibition” value (833.33 nM) was -3.55%; the “inhibition” value (10000 nM) was -4.89%.

As for `Oc1c(Cl)cc(Cl)cc1Sc1cc(Cl)cc(Cl)c1O` [bithionol], the “inhibition” value is 0.29% (1 nM); 0.59% (8.33 nM); -0.92% (100 nM); -0.55% (833.33 nM); 2.32% (10000 nM).

For `C[C@@H]1O[C@@H]1P(=O)(O)O`, the “inhibition” value is 0.82% (1 nM); -0.13% (8.33 nM); -0.02% (100 nM); 0.37% (833.33 nM); 0.09% (10000 nM).

Take `CC(=O)CCCCn1c(=O)c2c(ncn2C)n(C)c1=O` [pentoxifylline]: the “inhibition” value by setting is: (1 nM) 3.31%; (8.33 nM) 2.23%; (100 nM) 0.1%; (833.33 nM) 1.21%; (10000 nM) -0.68%.

Take `O=P1(N(CCCl)CCCl)NCCCO1` (stereo not given) [cyclophosphamide]: the “inhibition” value is, setting by setting: (1 nM) -3.03%; (8.33 nM) 0.27%; (100 nM) -0.35%; (833.33 nM) -1.65%; (10000 nM) 0.46%.

As for `C/C(=N\NC(=O)C(NC(=O)c1ccccc1)c1n[nH]c(=O)c2ccccc12)c1cccc(Br)c1` (stereo not given), the “inhibition” value is -0.71% (1 nM); 2.21% (8.33 nM); 0.8% (100 nM); 3.15% (833.33 nM); 4.46% (10000 nM).

`CC1CCN(C(c2ccc(F)cc2)c2ccc(C(C)C(=O)O)cc2-c2ccc(C(F)(F)F)cc2)CC1` (stereo not given): the “inhibition” value reads like this: (1 nM) 3.01%; (8.33 nM) -0.54%; (100 nM) -0.83%; (833.33 nM) -0.11%; (10000 nM) -6.62%.

With `O=C1c2ccccc2C(Cc2ccnc(F)c2)(Cc2ccnc(F)c2)c2ccccc21`, the “inhibition” value runs as follows: (1 nM) 0.2%; (8.33 nM) 0.21%; (100 nM) 5.3%; (833.33 nM) 2.26%; (10000 nM) -2.51%.

With `Nc1cc(C(F)(F)F)c(-c2cc(N3CCOCC3)nc(N3CCOCC3)n2)cn1` [buparlisib], the “inhibition” value (1 nM) was 2.05%; the “inhibition” value (8.33 nM) is 0.38%; the “inhibition” value (100 nM) is -0.73%; the “inhibition” value (833.33 nM) is -3.58%; the “inhibition” value (10000 nM) is -12.6%.

Regarding `CC(=O)N[C@@H](CCC(N)=O)C(=O)O` [aceglutamide], the “inhibition” value runs as follows: (1 nM) 1.69%; (8.33 nM) 3.16%; (100 nM) 6.3%; (833.33 nM) 1.78%; (10000 nM) -5.34%.

For the compound `CN(C)CCC=C1c2ccccc2CCc2ccccc21` [amitriptyline], the “inhibition” value is -2.51% (1 nM); -0.51% (8.33 nM); 5.58% (100 nM); 1.84% (833.33 nM); -2.45% (10000 nM).

`COc1cc2c(cc1F)C(c1ccccc1Cl)=Nc1c(n[nH]c1C)N2`: the “inhibition” value is 1.86% (1 nM); 1.62% (8.33 nM); -1.34% (100 nM); 2.98% (833.33 nM); 2.4% (10000 nM).

`C[N+](C)(C)CCCCCNCC12CC3CC(CC(C3)C1)C2`: the “inhibition” value reads like this: (1 nM) -4.72%; (8.33 nM) -5.14%; (100 nM) -6.53%; (833.33 nM) -6.39%; (10000 nM) -4.67%.

Turning to `FC(F)(F)c1cc(CO[C@H]2CCCN[C@H]2c2ccccc2)cc(C(F)(F)F)c1`, the “inhibition” value reads like this: (1 nM) 0.32%; (8.33 nM) -2.69%; (100 nM) -5.07%; (833.33 nM) -6.64%; (10000 nM) 18.1% (active).

On to `C[N+]1(C)CCC(=C(c2ccccc2)c2ccccc2)CC1` [diphemanil], for which the “inhibition” value is, setting by setting: (1 nM) -0.26%; (8.33 nM) -0.4%; (100 nM) -0.53%; (833.33 nM) 2.17%; (10000 nM) 2.09%.

On to `NCC(=O)O`, for which the “inhibition” value reads like this: (1 nM) 1.39%; (8.33 nM) -0.35%; (100 nM) 1.12%; (833.33 nM) -1.32%; (10000 nM) 0.49%.
